Source: PubChem BioAssay AID1159580 (chemical genetic matrix, 2015)
The campaign covered roughly 5,500 compounds. About 2,000 (36%) were called active. About 18% were inconclusive and are not listed. Some of the results follow. Values without a mark were called inactive. Rule as the data show it: active = normalized growth mostly below about 0.91 (no sharp cut-off); inconclusive = no clear call, values can overlap the other calls; inactive = mostly above about 0.92.

Assay: chemical genetic growth profiling, strain panel (AID 1159580);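 also: tested at 20 µM; growth read once vehicle control cultures reached saturation at 30 °C; 1 = growth at the plate median or of vehicle wells; lower values mean less growth of the strain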
Conditions: S. cerevisiae deletion strains, growth OD
[1] = locus YHR030C, strain SLT2, active compounds read low
[2] = locus YHR079C, strain IRE1, active compounds read low
[3] = locus YJL095W, strain BCK1, active compounds read low
[4] = locus YJR066W, strain TOR1, active compounds read low
[5] = locus YLR113W, strain HOG1, active compounds read low
[6] = locus YNL183C, strain NPR1, active compounds read low
[7] = locus YOR231W, strain MKK1, active compounds read low
[8] = locus YPL256C, strain CLN2, active compounds read low

CC(=O)OCC(=O)[C@@]1(O)CCC2C3CCC4=CC(=O)C=C[C@]4(C)[C@@]3(F)[C@@H](O)C[C@@]21C (stereo partly drawn)
normalized growth [1]: 1.07 | normalized growth [2]: 1.07 | normalized growth [3]: 1.01 | normalized growth [4]: 1 | normalized growth [5]: 0.999 | normalized growth [6]: 0.993 | normalized growth [7]: 1.05 | normalized growth [8]: 1.06

O=C(/C=C/C(=O)Oc1ccccc1C(=O)O)Oc1ccccc1C(=O)O
normalized growth (locus YAL021C, strain ccr4, active compounds read low): 0.961 | normalized growth (locus YAL026C, strain drs2, active compounds read low): 0.988 | normalized growth (locus YAL030W, strain snc1, active compounds read low): 0.992 | normalized growth (locus YBL061C, strain skt5, active compounds read low): 0.983 | normalized growth (locus YBR009C, strain hhf1, active compounds read low): 0.991 | normalized growth (locus YBR023C, strain chs3, active compounds read low): 0.994 | normalized growth (locus YBR171W, strain sec66, active compounds read low): 0.962 | normalized growth (locus YBR231C, strain swc5, active compounds read low): 0.984 | normalized growth (locus YBR279W, strain paf1, active compounds read low): 0.978 | normalized growth (locus YCL011C, strain gbp2, active compounds read low): 0.989 | normalized growth (locus YCL016C, strain dcc1, active compounds read low): 0.971 | normalized growth (locus YCL061C, strain MRC1, active compounds read low): 0.995 | normalized growth (locus YCL069W, strain vba3, active compounds read low): 0.99 | normalized growth (locus YCR088W, strain abp1, active compounds read low): 0.987 | normalized growth (locus YDL005C, strain med2, active compounds read low): 0.976 | normalized growth (locus YDL040C, strain nat1, active compounds read low): 0.992 | normalized growth (locus YDR001C, strain nth1, active compounds read low): 0.972 | normalized growth (locus YDR069C, strain doa4, active compounds read low): 0.98 | normalized growth (locus YDR137W, strain rgp1, active compounds read low): 0.969 | normalized growth (locus YDR159W, strain sac3, active compounds read low): 0.971 | normalized growth (locus YDR195W, strain ref2): 0.976 | normalized growth (locus YDR297W, strain sur2, active compounds read low): 0.987 | normalized growth (locus YDR334W, strain swr1, active compounds read low): 0.99 | normalized growth (locus YDR335W, strain msn5, active compounds read low): 0.986 | normalized growth (locus YDR392W, strain spt3, active compounds read low): 0.995 | normalized growth (locus YEL003W, strain gim4, active compounds read low): 0.995 | normalized growth (locus YEL037C, strain rad23, active compounds read low): 0.998 | normalized growth (locus YEL061C, strain CIN8 (second series), active compounds read low): 0.981 | normalized growth (locus YER015W, strain faa2, active compounds read low): 0.992 | normalized growth (locus YER016W, strain bim1, active compounds read low): 0.971 | normalized growth (locus YER111C, strain swi4, active compounds read low): 0.975 | normalized growth (locus YER155C, strain BEM2 (second series), active compounds read low): 0.998 | normalized growth (locus YFR010W, strain ubp6, active compounds read low): 0.991 | normalized growth (locus YGL167C, strain pmr1, active compounds read low): 0.976 | normalized growth (locus YGL173C, strain kem1, active compounds read low): 1 | normalized growth (locus YGL227W, strain vid30, active compounds read low): 0.962 | normalized growth (locus YGL240W, strain doc1, active compounds read low): 0.984 | normalized growth (locus YGL253W, strain hxk2, active compounds read low): 0.995 | normalized growth (locus YHR013C, strain ard1, active compounds read low): 0.984 | normalized growth (locus YHR027C, strain rpn1, active compounds read low): 0.979 | normalized growth [1]: 1.01 | normalized growth [2]: 1.02 | normalized growth (locus YHR142W, strain chs7, active compounds read low): 0.974 | normalized growth (locus YJL092W, strain hpr5, active compounds read low): 0.989 | normalized growth (locus YJL095W, strain BCK1 (second series), active compounds read low): 0.992 | normalized growth [3]: 1.02 | normalized growth (locus YJL115W, strain asf1, active compounds read low): 0.968 | normalized growth (locus YJL129C, strain trk1, active compounds read low): 0.964 | normalized growth (locus YJL154C, strain vps35, active compounds read low): 0.996 | normalized growth (locus YJL164C, strain tpk1, active compounds read low): 0.99 | normalized growth (locus YJL166W, strain qcr8, active compounds read low): 0.997 | normalized growth [4]: 0.975 | normalized growth (locus YKL160W, strain elf1, active compounds read low): 0.981 | normalized growth (locus YKR026C, strain gcn3, active compounds read low): 0.968 | normalized growth (locus YKR091W, strain srl3, active compounds read low): 0.978 | normalized growth (locus YLL001W, strain dnm1, active compounds read low): 0.999 | normalized growth (locus YLL026W, active compounds read low): 0.961 | normalized growth (locus YLL041C, strain sdh2, active compounds read low): 0.987 | normalized growth (locus YLR027C, strain aat2, active compounds read low): 0.985 | normalized growth [5]: 0.987 | normalized growth (locus YLR221C, strain rsa3, active compounds read low): 1 | normalized growth (locus YLR258W, strain gsy2, active compounds read low): 0.988 | normalized growth (locus YLR262C, strain YPT6 (second series), active compounds read low): 0.996 | normalized growth (locus YLR320W, strain mms22, active compounds read low): 1.01 | normalized growth (locus YLR342W, strain FKS1, active compounds read low): 0.983 | normalized growth (locus YLR357W, strain rsc2, active compounds read low): 0.987 | normalized growth (locus YLR370C, strain arc18, active compounds read low): 0.994 | normalized growth (locus YLR384C, strain iki3, active compounds read low): 0.976 | normalized growth (locus YML120C, strain ndi1, active compounds read low): 0.974 | normalized growth (locus YMR058W, strain fet3, active compounds read low): 0.984 | normalized growth (locus YMR125W, strain sto1, active compounds read low): 0.967 | normalized growth (locus YMR129W, active compounds read low): 0.973 | normalized growth (locus YMR205C, strain PFK2, active compounds read low): 0.964 | normalized growth (locus YMR231W, strain pep5, active compounds read low): 0.979 | normalized growth (locus YNL071W, strain lat1, active compounds read low): 1 | normalized growth [6]: 0.976 | normalized growth (locus YNL209W, strain ssb2, active compounds read low): 0.971 | normalized growth (locus YNL248C, strain rpa49, active compounds read low): 0.985 | normalized growth (locus YNL322C, strain KRE1 (second series), active compounds read low): 0.93 | normalized growth (locus YNR049C, strain mso1, active compounds read low): 0.985 | normalized growth (locus YOR001W, strain rrp6, active compounds read low): 1 | normalized growth (locus YOR070C, strain gyp1, active compounds read low): 0.978 | normalized growth (locus YOR080W, strain dia2, active compounds read low): 0.98 | normalized growth (locus YOR083W, strain WHI5, active compounds read low): 0.935 | normalized growth (locus YOR106W, strain vam3, active compounds read low): 0.953 | normalized growth [7]: 1.01 | normalized growth (locus YOR265W, strain rbl2, active compounds read low): 0.979 | normalized growth (locus YOR270C, strain vph1, active compounds read low): 1.02 | normalized growth (locus YOR290C, strain snf2, active compounds read low): 0.98 | normalized growth (locus YPL051W, strain arl3, active compounds read low): 0.984 | normalized growth (locus YPL078C, strain atp4, active compounds read low): 0.984 | normalized growth (locus YPL106C, strain sse1, active compounds read low): 0.973 | normalized growth (locus YPL240C, strain hsp82, active compounds read low): 0.968 | normalized growth [8]: 1

CC(/C=C/c1ccccc1)=N/OC(=O)c1ccccc1Cl
normalized growth (locus YAR019C, strain CDC15, active compounds read low): 0.967 | normalized growth (locus YBL105C, strain PKC1, active compounds read low): 0.97 | normalized growth (locus YBR135W, strain CKS1, active compounds read low): 0.974 | normalized growth (locus YBR136W, strain MEC1, active compounds read low): 0.969 | normalized growth (locus YBR160W, strain CDC28, active compounds read low): 0.97 | normalized growth (locus YDL017W, strain CDC7, active compounds read low): 0.976 | normalized growth (locus YDL028C, strain MPS1, active compounds read low): 0.981 | normalized growth (locus YDL101C, strain DUN1, active compounds read low): 0.976 | normalized growth (locus YDL108W, strain KIN28, active compounds read low): 0.982 | normalized growth (locus YDL132W, strain cdc53, active compounds read low): 0.978 | normalized growth (locus YDL214C, strain PRR2, active compounds read low): 0.902 | normalized growth (locus YDR052C, strain DBF4, active compounds read low): 0.981 | normalized growth (locus YDR054C, strain cdc34, active compounds read low): 0.96 | normalized growth (locus YDR226W, strain ADK1, active compounds read low): 0.979 | normalized growth (locus YDR477W, strain SNF1, active compounds read low): 0.911 | normalized growth (locus YER123W, strain YCK3, active compounds read low): 0.876 | normalized growth (locus YER133W, strain GLC7, active compounds read low): 0.917 | normalized growth (locus YFL009W, strain cdc4, active compounds read low): 0.974 | normalized growth (locus YFL029C, strain CAK1, active compounds read low): 0.969 | normalized growth (locus YFR003C, strain YPI1, active compounds read low): 0.97 | normalized growth (locus YFR019W, strain FAB1, active compounds read low): 0.936 | normalized growth (locus YFR028C, strain CDC14, active compounds read low): 0.969 | normalized growth (locus YGR040W, strain KSS1, active compounds read low): 0.887 | normalized growth (locus YGR052W, strain FMP48, active compounds read low): 0.949 | normalized growth (locus YGR092W, strain DBF2, active compounds read low): 0.874 | normalized growth [1]: 0.899 | normalized growth [2]: 0.888 | normalized growth (locus YHR082C, strain KSP1, active compounds read low): 0.96 | normalized growth (locus YHR205W, strain SCH9, active compounds read low): 0.864 | normalized growth (locus YIL147C, strain SLN1, active compounds read low): 0.974 | normalized growth [3]: 0.903 | normalized growth (locus YJL128C, strain PBS2, active compounds read low): 0.955 | normalized growth (locus YJL157C, strain FAR1, active compounds read low): 0.879 | normalized growth (locus YJR016C, strain ILV3, active compounds read low): 0.978 | normalized growth (locus YJR066W, strain TOR1 (second series), active compounds read low): 0.795 | normalized growth [4]: 0.963 | normalized growth (locus YKL048C, strain ELM1, active compounds read low): 0.936 | normalized growth (locus YKL067W, strain YNK1, active compounds read low): 0.907 | normalized growth (locus YKL101W, strain HSL1, active compounds read low): 0.902 | normalized growth (locus YKL193C, strain SDS22, active compounds read low): 0.974 | normalized growth (locus YKL203C, strain TOR2, active compounds read low): 0.954 | normalized growth [5]: 0.734 (active) | normalized growth (locus YLR133W, strain CKI1, active compounds read low): 0.896 | normalized growth (locus YLR403W, strain SFP1, active compounds read low): 0.86 | normalized growth (locus YML070W, strain DAK1, active compounds read low): 0.849 | normalized growth (locus YMR001C, strain CDC5, active compounds read low): 0.97 | normalized growth (locus YMR205C, strain PFK2 (second series), active compounds read low): 0.917 | normalized growth (locus YMR277W, strain FCP1, active compounds read low): 0.966 | normalized growth (locus YNL006W, strain LST8, active compounds read low): 0.984 | normalized growth (locus YNL020C, strain ARK1, active compounds read low): 0.905 | normalized growth (locus YNL161W, strain CBK1, active compounds read low): 0.968 | normalized growth [6]: 0.903 | normalized growth (locus YNL207W, strain RIO2, active compounds read low): 0.965 | normalized growth (locus YNL222W, strain SSU72, active compounds read low): 0.984 | normalized growth (locus YNL307C, strain MCK1 (second series), active compounds read low): 0.899 | normalized growth (locus YOL078W, strain AVO1, active compounds read low): 0.975 | normalized growth (locus YOL136C, strain PFK27, active compounds read low): 0.849 | normalized growth (locus YOR061W, strain CKA2, active compounds read low): 0.9 | normalized growth (locus YOR119C, strain RIO1, active compounds read low): 0.961 | normalized growth [7]: 0.84 | normalized growth (locus YOR329C, strain SCD5, active compounds read low): 0.974 | normalized growth (locus YPL031C, strain PHO85, active compounds read low): 0.909 | normalized growth (locus YPL153C, strain RAD53, active compounds read low): 0.896 | normalized growth (locus YPL204W, strain HRR25, active compounds read low): 0.897 | normalized growth (locus YPL209C, strain IPL1, active compounds read low): 0.966 | normalized growth [8]: 0.806 (active) | normalized growth (locus YPR025C, strain CCL1, active compounds read low): 0.977 | normalized growth (locus YPR106W, strain ISR1, active compounds read low): 0.964 | normalized growth (locus YPR111W, strain DBF20, active compounds read low): 0.961 | normalized growth (strain NNK1, active compounds read low): 0.963 | normalized growth (strain TSCII, active compounds read low): 0.961
